# Data from the supplement of paper PMC4166925.
# ± gives the standard deviation of the averaged measurements. Whole data set: some 33,000 sequences, median “E-score (dimensionless, -0.5 to 0.5)” near -0.046, cut for the highest 2% near 0.36. The entries come from a sample that favours the highest values as a whole.
# Test system: T1, SpTbr T-box DNA-binding domain (GST fusion)
# T1 sequence: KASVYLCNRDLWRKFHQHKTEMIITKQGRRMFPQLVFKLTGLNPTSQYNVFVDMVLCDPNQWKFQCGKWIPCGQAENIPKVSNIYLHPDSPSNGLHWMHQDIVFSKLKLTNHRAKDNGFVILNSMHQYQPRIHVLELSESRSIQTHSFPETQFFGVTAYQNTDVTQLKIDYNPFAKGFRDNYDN
# Experiment: PBM E-score of 8-mer (E-score (dimensionless, -0.5 to 0.5)); Tbr is Tbrain of the sea star Patiria miniata (Pm) or the sea urchin Strongylocentrotus purpuratus (Sp); higher = stronger binding preference
# Settings: the construct has about 5 more residues each side
# Outline: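 Primer extension turned Universal Agilent oligonucleotide arrays double-stranded. They were incubated with 200 nM protein in PBS (pH 7.5); the protein was a GST-fused Tbr T-box DNA-binding domain expressed in BL21 E. coli at 20 °C and purified on glutathione. Every ungapped 8-mer was scored from the scanned, quantified probe intensities, and the Universal PBM Analysis Suite gave each an enrichment E-score averaged over duplicate arrays.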
row,Sequence,PBM E-score of 8-mer
1,GTGTGGGA,0.387 ± 0.038
2,AATCACAA,0.212 ± 0.018
3,AGCACTTC,0.3006 ± 0.0019
4,GCGCGAAA,0.4374 ± 0.0039
5,AGCGTGAT,0.28 ± 0.022
6,AGCAACAC,0.376 ± 0.026
7,AGTTCACC,-0.00201 ± 0.066
8,CAGTGTGA,0.393 ± 0.0076
9,AAGTGGGA,0.238 ± 0.037
10,GATCCTCA,0.11 ± 0.055
11,CCAGGTGA,0.306 ± 0.012
12,AGTGCCAA,0.359 ± 0.0081
13,CGTGAGAC,0.2491 ± 0.0021
14,CACCTGCG,0.425 ± 0.0075
15,AAGGTCAC,0.164 ± 0.036
16,CGTAAGTA,0.169 ± 0.0079
17,GATGCGCA,0.014 ± 0.028
18,AATGTGTA,0.207 ± 0.05
19,AGGCGTCG,0.349 ± 0.018
20,ACCAACGA,0.102 ± 0.0046
21,CAAGGAAC,-0.142 ± 0.03
22,GACCAGTC,-0.333 ± 0.075

row,Sequence,PBM E-score of 8-mer
1,AGGGGGAT,-0.262 ± 0.033
2,CCCGTTAC,-0.0493 ± 0.068
3,AACAACGT,0.00981 ± 0.00099
4,GCATCTAA,-0.0797 ± 0.077
5,GCACCTGA,0.386 ± 0.0077
6,AAGGTGTA,0.394 ± 0.023
7,AACCTCAG,-0.244 ± 0.045
8,CTTCGCGA,0.285 ± 0.032
9,CACCCCTA,0.212 ± 0.022
10,CTTCACAC,0.4852 ± 0.00088
11,CGTGGGAC,0.0261 ± 0.0086
12,AGTGTGTC,0.234 ± 0.06
13,AACAGGTA,0.0912 ± 0.072
14,GCGCGAGA,0.3663 ± 0.0029
15,ATTCACTC,0.115 ± 0.056
16,AATCGCGC,0.332 ± 0.01
17,CGCTGGCC,-0.032 ± 0.027
18,ATTCACGC,0.424 ± 0.0061
19,CGCACGTC,0.331 ± 0.013
20,ATATTAAA,-0.0775 ± 0.025
21,AAAAGTGA,0.169 ± 0.069
22,GTGCGAAC,0.4783 ± 0.00073

row,Sequence,PBM E-score of 8-mer
1,ACCACAAT,-0.0442 ± 0.058
2,CCCACACA,0.199 ± 0.038
3,ACTTAGAG,-0.0957 ± 0.015
4,CACCTATC,0.358 ± 0.012
5,CGCGCGGC,0.208 ± 0.04
6,AGGTGACT,0.276 ± 0.001
7,GAGCAGTA,-0.00784 ± 0.039
8,CTCAAAAG,-0.147 ± 0.012
9,GCGTCAAC,0.3857 ± 0.0035
10,TATTCGCA,0.369 ± 0.0054
11,TCTGTGAA,0.329 ± 0.017
12,GTTCCTCA,-0.0698 ± 0.064
13,CACCTATA,0.392 ± 0.015
14,GGCAACAA,0.13 ± 0.019
15,AGGGTGCA,0.188 ± 0.025
16,ACGAGTAT,-0.0491 ± 0.014
17,CCCGCCTA,-0.0474 ± 0.13
18,CCGAAATC,-0.048 ± 0.0049
19,GCCAGCGA,0.164 ± 0.098
20,GTCGACAA,0.275 ± 0.0098
21,ATTACGCG,0.19 ± 0.028
22,AGATATTC,-0.243 ± 0.033

row,Sequence,PBM E-score of 8-mer
1,AGCACCGA,-0.094 ± 0.013
2,ACTAACAA,0.152 ± 0.039
3,CATAACAC,0.405 ± 0.028
4,AAGTGCCA,0.4045 ± 0.0038
5,CGCAAGAC,0.07366 ± 4.2e-05
6,CCGTGAAA,0.245 ± 0.022
7,AACGCAAA,0.0563 ± 0.092
8,CCCCAGCG,-0.148 ± 0.02
9,GGTCGATA,0.0927 ± 0.012
10,GTGTCAAC,0.4761 ± 0.0027
11,CCACCTTC,0.2634 ± 0.0018
12,AACCTAGC,-0.0309 ± 0.0034
13,ATAGTGTG,0.388 ± 0.026
14,GGGCGTAA,0.131 ± 0.047
15,CATCTCTA,-0.0506 ± 0.074
16,AAAGTGAG,0.217 ± 0.0053
17,ACCTGCCT,0.00297 ± 0.084
18,CTGTGAAC,0.4126 ± 0.00049
19,CACCTGTA,0.331 ± 0.036
20,CATCTCAC,0.308 ± 0.006
